Compound activity deposited in PubChem by National Center for Advancing Translational Sciences (NCATS).
PLK1 PBD block = blocks phosphopeptide binding to human PLK1 polo-box domain. P53350. Plk1 PBD binding of FITC phosphopeptide, fluorescence polarization. Potency, µM, inactives show max response, negative = inhibition, actives largely listed as inhibitors. 360,000 compounds, 2.8% hits. AID 720504; further: potency means the concentration at half of the fitted maximal effect; series mostly up to about 57 µM; on the % scale 0 is the no-effect control and ±100 the full control effect; nearly all actives have a fitted effect of over 65% in size
HP1b chromo inh = blocks HP1-beta chromodomain binding to methylated histone tails. P83916. AlphaScreen HP1-beta / biotin-H3K9me3 peptide binding. Potency, µM (highest dose often 114 µM), inactives show at the highest dose activity change, negative = inhibition, most hits filed as inhibitors. 390,000 compounds, 0.56% hits. AID 540317; further: potency means the concentration at half of the fitted maximal effect; nearly all actives have a fitted effect of over 70% in size
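Compound inhibition of the preformed complex between 50 nM HP1-beta and 50 nM biotinylated H3K9me3 peptide was read by AlphaScreen. Buffer was PBS pH 7.4 with 0.01% Tween-20. Incubations ran 30 min at room temperature, with 10 ug/mL donor/acceptor beads.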
G9a inh = inhibitors of human histone lysine methyltransferase G9a. Q96KQ7. AID 504332. 350,000 compounds, 8.8% hits. G9a H3K9 monomethylation, AlphaScreen, 2 h. Potency, µM (top dose mostly 102 µM), for inactives: top-dose activity, negative = inhibition, usual class: inhibitors; further: potency means the concentration at half of the fitted maximal effect; on the % scale 0 is the no-effect control and ±100 the full control effect; nearly all actives have a fitted effect of over 75% in size
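AlphaScreen detection with an anti-monomethyl H3K9 antibody quantified product after a 2 h room-temperature reaction containing 500 nM biotinylated H3K9 peptide, 20 µM SAM and 20 nM enzyme, which had been preincubated 15 min with compound.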
BAZ2B inh = blocks human BAZ2B; Q9UIF8; AlphaScreen BAZ2B-H3K14Ac peptide displacement; Potency, µM (doses to about 114 µM), for the others: at the highest dose activity change, negative = inhibition, hits mostly inhibitors; 360,000 compounds, 4.4% hits; further: potency means the concentration at half of the fitted maximal effect; on the % scale 0 is the no-effect control and ±100 the full control effect; nearly all actives have a fitted effect of over 60% in size
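BAZ2B (50 nM) with biotin-H3(5-23)K14Ac peptide (50 nM) in PBS pH 7.4, 0.01% Tween-20, preformed 30 min, then compound 30 min at room temperature; top concentration 110uM. AlphaScreen streptavidin donor/nickel chelate acceptor beads (10 ug/mL final), 20 min dark, signal read.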
PI5P4Ka inh = PI5P4K alpha (human) kinase inhibition. P48426. PI5P4Kalpha enzyme, ADP-Glo luminescence, 60 min; active compounds read low. max response, %. 330,000 compounds, 1.2% hits. AID 652105; active means max response of -50% or lower; inconclusive means between -30% and -50%; inactive means -30% or higher; further: value at the top dose of about 77 µM; on the % scale 0 is the no-effect control and ±100 the full control effect
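Human PI5P4Kalpha with substrate in 0.038 M HEPES pH 7.4, 0.28 mM EGTA, 0.1% CHAPS, 5% DMSO; reaction started with 5 microM ATP (final), 60 min at room temperature. ADP formed read by ADP-Glo luminescence.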
JMJD2A Tudor = inhibitors of human JMJD2A Tudor domain | 390,000 compounds, 4.4% hits | AID 504339 | Potency, µM (series often up to 114 µM), without a hit: at the highest dose activity change, negative = inhibition, usual class: inhibitors | AlphaScreen JMJD2A-Tudor / H3K4me3 peptide binding; further: potency means the concentration at half of the fitted maximal effect; on the % scale 0 is the no-effect control and ±100 the full control effect; nearly all actives have a fitted effect of over 50% in size
Numbers without * were called inactive; u = inconclusive; x = no result shown; [ ] = dose if it differs, or a comment. The list is not random: actives were taken first. Their share in the collection is about 12%. Unless noted, the call rests on the fitted dose curve; in most records, active means well fitted curve in the direction sought with a large enough effect; inconclusive means small, poorly fitted or top-dose-only effect, or another doubt; inactive means no such curve, though single readings can be large; an effect the other way counts as inactive or inconclusive.

SMILES	PLK1 PBD block	HP1b chromo inh	G9a inh	BAZ2B inh	PI5P4Ka inh	JMJD2A Tudor
Cc1cc(C)cc(NC(=O)CSc2nc(-c3cccc(Cl)c3)nc3c2Cc2c(CO)cnc(C)c2O3)c1	x	48.9%	1.2%[59 µM]	50.1µM*	x	7.7%
CCSc1cnc(-c2ccccc2)n1CC	3.6%	8.7%	50.1µM*	u	x	-31.3%
O=C(NCc1ccncc1)c1ccccc1Nc1ccc(SC(F)F)cc1	0.6%	13.6%	44.7µM*	-33.5%	11.9	-30.8%
Cc1ccc(NC(=O)c2ccc(-n3nncc3-c3ccccc3)cc2)cc1	x	3.3%[57 µM]	x	x	x	-15.4%[57.1 µM]
COC(=O)c1sc2cccc(F)c2c1S(=O)(=O)Nc1ccc(N(C)C)cc1	x	-12.4%	11.2µM*	u	x	u
Cc1cc(C2C(C#N)=C(N)Oc3n[nH]c(C)c32)c(C)s1 (stereo unspecified)	-21.8%	16.7%	-12.6%[0.501 µM]	u	-8.3	-12.4%
N#CC1=C(N)N(c2ccccc2)C(c2ccco2)C1(C#N)C#N (stereo unspecified)	-16.4%	-22.5%	15.8%[12.7 µM]	u	-9.2	u
CCOC(=O)c1c(C)[nH]c(C)c1S(=O)(=O)N1CCC(C(=O)NCc2ccc(F)cc2)CC1	x	29.1%	-28.7%[59 µM]	-10.9%	x	-13.3%
O=C1CC2(CCCC2)CC(=O)N1CCCCNCC1COc2ccccc2O1 (stereo unspecified)	x	x	37.4%[59 µM]	x	x	x
O=C(CCl)N1c2ccccc2Oc2ccc3ccccc3c21	8.44µM*	70.8µM*	x	x	0.5	56.2µM*
O=C(/C=C/c1ccco1)OCc1nnc(-c2ccccc2)o1	-6.5%	5.7%	50.1µM*	50.1µM*	-26.5	-26.2%
O=C(N/C(=C/c1cccc([N+](=O)[O-])c1)C(=O)N1CCOCC1)c1ccc(Br)cc1	-2.7%	6.8%	x	-5.8%	8.0	-7.4%
CCOC(=O)N1CCC(Nc2c(-c3ccc(C)cc3)c(=O)c2=O)CC1	1.7%	36.8%	u	2.6%	-5.8	-6.5%
Cc1ccc(N=Nc2c(N)nn3c(N)c(C#N)c(C)nc23)cc1	-7.5%	65.8%	-39.0%	-38.6%	u	56.2µM*
CC1=CN2C(=N)/C(=C/c3ccc([N+](=O)[O-])o3)C(=O)N=C2S1	u	u	u	44.7µM*	-66.7*	79.4µM*
O=C1CCSc2c1ccc1ccccc21	-4.2%	226.5%	x	x	16.6	129.2%
O=C(NN=Cc1c(O)ccc2ccccc12)C1CC1	-9.4%	21.7%	x	x	-0.9	-12.5%
O=C(CCS(=O)(=O)c1ccccc1)NCCS(=O)(=O)c1ccccc1	-8.8%	23.9%	18.2%	-15.6%	0.9	-19.6%
O=[N+]([O-])c1ccc(O)c(/C=N/n2cnnc2)c1	-12.5%	14.0%	44.7µM*	2.3%	-10.2	-27.2%
CC(O)(c1cccc(F)c1)c1nc(-c2cccc3cccnc23)cs1 (stereo unspecified)	2.5%	x	x	x	17.2	x
CCn1c(Oc2ccccc2)nc2c1c(=O)n(C)c(=O)n2C	26.7µM*	-9.1%	-1.4%[0.501 µM]	11.5%	-4.6	-12.5%[57.1 µM]
Cc1cccc(/C=C(\C(=O)C(=O)O)c2ccc3ccccc3n2)c1	-10.4%	63.2%	u	x	0.7	-10.2%
Cc1ccc(-n2cccc2/C=C2\C(=N)N3N=C(c4ccco4)SC3=NC2=O)cc1	29.9µM*	-2.7%	10µM*	35.5µM*	u	u
COc1ccc(CCNC(=O)CSc2nnc(-c3ccccc3)c3ccccc23)cc1OC	-3.1%	15.8%	u	-6.2%	10.8	-12.8%
CC1(C)c2ssc(=S)c2-c2ccccc2N1C(=O)CSC1=NCCS1	-15.3%	u	25.1µM*	25.1µM*	x	8.91µM*
SMILES	PLK1 PBD block	HP1b chromo inh	G9a inh	BAZ2B inh	PI5P4Ka inh	JMJD2A Tudor
Cc1ccc(CCNc2ccc3ccccc3c2)cn1	-6.7%	u	x	x	1.6	u
CCN1CCCc2cc(CN(CCN3CCOCC3)C(=S)Nc3ccc(OC)c(Cl)c3)ccc21	-5.1%	18.5%	50.1µM*	u	2.0	u
O=Cc1ccc2ccc3cccnc3c2n1	-5.0%	48.2%	u	u	-19.2	63.1µM*
CCOc1ccccc1N1CCN(C(=O)c2cc(S(=O)(=O)N(C)C)ccc2N2CCCC2)CC1	-4.3%	13.1%	-9.9%[12.7 µM]	-0.1%	-1.5	-24.7%
Cc1ccc(NC(=O)C2CCN(S(=O)(=O)c3cccc4nonc34)CC2)c(Cl)c1	x	10.6%	-33.6%[59 µM]	-9.2%	x	-15.0%
COc1ccc(C2=C(C)C(=O)N(Cc3ccc(C(=O)NCc4cccc(C)c4)cc3)S2(=O)=O)cc1	x	-11.8%	36.2%[59 µM]	2.9%	x	-12.3%
CN(CC(=O)Nc1ccc([N+](=O)[O-])cc1Br)Cc1c(F)cccc1Cl	26.7µM*	-16.6%	u	-26.2%	-7.6	u
Cc1[nH]n(C(N)=S)c(=O)c1N=Nc1ccc2ccccc2c1	-1.1%	u	31.6µM*	25.1µM*	-29.9	44.7µM*
O=C(COC(=O)c1ccccn1)Nc1nc(-c2cccc([N+](=O)[O-])c2)cs1	-1.8%	-3.1%	-7.0%	56.2µM*	0.9	-18.3%
COC(=O)C1=C(C)NC(=O)/C1=C\c1cc(C)n(-c2cc(C)cc(C)c2)c1C	-8.0%	-59.6%	-14.7%[12.7 µM]	44.7µM*	-16.4	56.2µM*
